Our source for the max activity values is PubChem BioAssay AID1259418 (Broad Institute, 2018).

Hit rate of the full screen: of about 3,400 compounds, about 840 (25%) were called active. Inconclusive results (about 11%) are left out. The list is a sample of the results. Measured potencies and affinities stand elsewhere. Values without a mark were called inactive.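 Rule for the calls: active = fitted half-maximal concentration of signal decrease at or below twice the sample's top tested concentration; inconclusive = flat curve between -70 and -30 percent, or poor fit; inactive = flat within 30 percent, signal rise, or potency above limit.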

The experiment is described as follows: T. gondii growth inhibition with IFN-gamma, dose response, cell-based, ME49Luc, HeLa, luciferase, 72 h (AID 1259418). The conditions noted are these: T. gondii ME49Luc in IFN-y HeLa, active compounds read low, -100% = high-dose IFN-γ control wells; at 19.5 µM unless noted.
Take `CCOC(=O)c1cccc(NC(=O)Nc2ccc(-c3nc(-c4ccc(C)cc4C)co3)cc2)c1`: the max activity was -3.92% [at 1.35 µM].
`CCOc1ccc(-c2nc(CN3CCN(C(=O)Nc4cccc(C)c4C)CC3)c(C)o2)cc1`: the max activity is -7.65% [at 0.68 µM].
Take `O=C(CC1Nc2c3ccccc3nc(=S)n2C1=O)NCCc1ccccc1` (configuration not stated): the max activity is -10.8% [at 0.68 µM].
With `Cc1ccc(C)c(-c2coc(-c3ccc(NC(=O)NCc4cccc(F)c4)cc3)n2)c1`, the max activity is 9.05%.
With `Cc1oc(-c2cccc(Cl)c2)nc1CSc1nc2c(c(=O)[nH]1)CN(C(C)C)CC2`, the max activity was 17.7% [at 0.68 µM].
The value for `COc1ccc(-c2nc(Nc3ccc(F)cc3)c3ccccc3n2)cc1` was -11.2% [at 2.6 µM]; that for `COc1ccc(-c2nc(Nc3ccc(C)c(Cl)c3)c3ccccc3n2)cc1` was 13% [at 0.35 µM].
The value for `COc1ccc(-c2nc(Nc3ccc(Cl)cc3)c3ccccc3n2)cc1` was 10.4% [at 0.35 µM]; that for `CCOc1ccc(Nc2nc(-c3ccc(OC)cc3)nc3ccccc23)cc1` was 9.36%.
With `O=C(Cc1cccc(F)c1)N1CCC2(CC1)Nc1cc(F)ccc1-n1cccc12` the figure was -7.02% [at 2.6 µM]; with `CCOc1ccccc1CNc1nc(-c2ccc(Cl)cc2)nc2ccccc12`, 22.2%; with `COc1ccccc1NC(=O)Nc1ccc(-c2nc(-c3ccccc3)co2)cc1`, 62.5% [at 10 µM].
Consider `COc1cccc(CC(=O)Nc2ccc(-c3nc(-c4cc(C)ccc4C)co3)cc2)c1`, for which the max activity is -7.87%.
Regarding `CCC(C)Nc1nc(-c2ccc(Cl)cc2)nc2ccccc12` (configuration not stated), the max activity was -11.3% [at 10 µM].
`CCCNC(=O)[C@H]1[C@H](CO)[C@H]2Cn3c(ccc(C4=CCCCC4)c3=O)[C@H]2N1Cc1ccccc1F`: the max activity is 16.8% [at 10 µM].
With `CN1[C@@H]2c3ccc(/C=C/c4ccccc4)c(=O)n3C[C@H]1[C@H](CO)[C@H]2C(=O)NC1Cc2ccccc2C1` the figure was 43.1% [at 5 µM].
With `O=C(CCn1cnc2cc(-c3noc(CCc4c[nH]c5ccccc45)n3)ccc21)N1CCCC1` the figure was -14.5% [at 0.16 µM]; with `O=C(CCn1cnc2cc(-c3noc(-c4cccc5[nH]ccc45)n3)ccc21)N1CCCC1`, -15.6% [at 0.35 µM]; with `COc1ccc(NC(=O)Nc2ccc(-c3nc(-c4ccc(C)cc4)co3)cc2)cc1`, 43.2% [at 10 µM].
`CC(C)NC(=O)N1CCC2(CC1)OCCN(CCO)c1ccccc12`: the max activity was 20.9%.
Turning to `Cc1ccc(NC(=O)Nc2ccc(-c3nc(-c4ccccc4)co3)cc2)cc1`, the max activity is 19.9% [at 0.16 µM].
As to `N#Cc1ccc(-c2ccc3c(c2)[C@H]2[C@H](CCN2C(=O)C2CCCCC2)[C@@H](CO)N3)cc1`, the max activity was 27.2% [at 10 µM].
The value for `COc1ccc(-c2nc(Cn3nnc(-c4nc(-c5ccc(Cl)cc5)no4)c3C)c(C)o2)cc1` was 6.38%; that for `CCC(C(=O)N1CCC[C@@H]1C(=O)NCCc1csc(C)n1)c1ccccc1` (some centres not stated) was 9.81% [at 0.35 µM].
For the compound `COc1cc(-c2noc(-c3nnn(Cc4nc(-c5ccccc5)oc4C)c3C)n2)cc(OC)c1OC`, the max activity is 6.25% [at 0.35 µM].
As for `COc1ccc2c(c1)NC1(CCN(C(=O)c3ccc(C)c(F)c3)CC1)c1cccn1-2`, the max activity was 5.27% [at 0.68 µM].
Regarding `Cc1ccccc1Cn1cccc1CNS(=O)(=O)c1ccc2c(c1)CCC(=O)N2`, the max activity is 13.6% [at 2.6 µM].
The value for `O=C(CC1N=C2c3ccccc3N=C(SCc3cccc(F)c3)N2C1=O)NCc1cccs1` (configuration not stated) was -23.9% [at 5 µM].
In the case of `O=C(CCC1N=C2c3ccccc3N=C(SCc3cccc(Cl)c3)N2C1=O)NCc1ccco1` (configuration not stated), the max activity is 24.8% [at 5 µM].
With `NC(=O)C1(N2CCCCC2)CCN(c2ncc(NC(=O)c3cccc(Cl)c3)cc2C(=O)O)CC1`, the max activity was 5.69%.
`COc1ccc(-c2nc(N3CCc4ccccc43)c3ccccc3n2)cc1`: the max activity was -12.2% [at 0.35 µM].
Take `CCS(=O)(=O)N1CCC(C(=O)NCCc2csc(-c3cccs3)n2)CC1`: the max activity was -17.6%.
With `COc1ccc(-c2nc(Nc3ccc(F)cc3F)c3ccccc3n2)cc1` the figure was 10.1%.
The value for `Cc1ccc2c(c1C)-n1cccc1C1(CCN(C(=O)c3ccc(Br)cc3)CC1)N2` was 7.92% [at 0.16 µM]; that for `COc1cc(C(=O)Nc2ccc(-c3nc(-c4ccc(C)cc4)co3)cc2)cc(OC)c1OC` was 54.9% [at 10 µM]; that for `C[C@@H]1CN([C@@H](C)CO)C(=O)c2cccc(NC(=O)NC3CCCCC3)c2O[C@H]1CN(C)Cc1ccc(C(F)(F)F)cc1` was 7.51%.
With `C[C@H]1CN([C@@H](C)CO)C(=O)c2cccc(NC(=O)c3ccc(-c4nccs4)cc3)c2O[C@@H]1CN(C)C(=O)Nc1ccc(C(F)(F)F)cc1` the figure was 30.7% [at 5 µM]; with `CCCN(CCC)c1nc(-c2ccc(Cl)cc2)nc2ccccc12`, 25.7%.
With `COc1ccc(-c2nc(Cn3nnc(-c4nc(-c5cccc(F)c5)no4)c3C)c(C)o2)cc1`, the max activity is 5.24% [at 10 µM].
Consider `CCOc1ccccc1NC(=O)Nc1ccc(-c2nc(-c3ccc(C)cc3)co2)cc1`, for which the max activity is -10.4%.
Consider `O=C(CC1CC1)N[C@H]1CN(C(=O)c2ccoc2)C[C@@H]2CCCO[C@H]21`, for which the max activity is 19.7%.
On to `CCc1onc(C)c1C1CCCN1C(=O)c1cc(C(F)(F)F)nn1C` (configuration not stated), for which the max activity is 5.66% [at 0.16 µM].
The value for `O=C(Nc1ccc(-c2nc(-c3ccccc3)co2)cc1)Nc1ccccc1Cl` was 29.7% [at 10 µM]; that for `NCCNC(=O)c1nc(-c2ccc(Br)o2)no1` was 8.96% [at 10 µM]; that for `COc1ccc(-c2nc(C)c(-c3ccc(SCc4ccc(C)cc4)nn3)s2)cc1` was 10.6% [at 2.6 µM].
Regarding `Cc1nc(-c2ccc(F)cc2)sc1-c1ccc(SCc2ccc(F)cc2)nn1`, the max activity was 12.7% [at 5 µM].
Take `COc1ccc(-c2nc(C)c(-c3ccc(SCc4c(F)cccc4Cl)nn3)s2)cc1`: the max activity is 6.69% [at 0.16 µM].
`COc1cccc(-c2nc(C)c(-c3ccc(SCc4ccc(Cl)cc4Cl)nn3)s2)c1`: the max activity was -7.13% [at 1.35 µM].
As to `COc1cccc(-c2nc(C)c(-c3ccc(SCc4ccc(C(F)(F)F)cc4)nn3)s2)c1`, the max activity was 7.57% [at 0.16 µM].
Consider `COc1cccc(-c2nc(C)c(-c3ccc(SCc4ccc(C)cc4)nn3)s2)c1`, for which the max activity was 22.3% [at 10 µM].
`Cc1nc(-c2ccc(F)cc2)sc1-c1ccc(SCc2c(F)cccc2Cl)nn1`: the max activity is 12.7% [at 0.68 µM].
With `COc1cccc(-c2nc(C)c(-c3ccc(SCc4ccc(Br)cc4)nn3)s2)c1` the figure was -17.9%; with `Cc1ccc(C)c(-c2coc(-c3ccc(NC(=O)Nc4cc(F)ccc4F)cc3)n2)c1`, 18.4% [at 0.16 µM].
On to `CCOc1cc(C(=O)Nc2ccc3c(c2)CCC(=O)N3)cc(OCC)c1OCC`, for which the max activity was 7.32%.
Consider `Cc1ccc(-c2coc(-c3ccc(NC(=O)CC(C)C)cc3)n2)cc1`, for which the max activity was 33%.
With `Clc1ccc(-c2nc(NCc3cccnc3)c3ccccc3n2)cc1`, the max activity is -32.4% [at 0.35 µM].
Take `COc1ccc(-c2nc3c(s2)CN(S(=O)(=O)c2cccs2)CC3)cc1`: the max activity is 12.1% [at 0.16 µM].
Take `O=S(=O)(c1cccs1)N1CCCCN2[C@H](C1)[C@@H](c1ccc(/C=C/c3ccccc3)cc1)[C@@H]2CO`: the max activity was 11.8% [at 10 µM].
On to `COCCCN1CCc2nc(SCc3nc(-c4cccc(Cl)c4)oc3C)[nH]c(=O)c2C1`, for which the max activity is 33.5% [at 0.35 µM].
As for `O=C(NCC1CC1)C1CN(C(=O)c2ccoc2)CC12CCOCC2` (configuration not stated), the max activity was 17.9% [at 10 µM].
With `Cc1ccc(-n2ncc3c(NC4CCCCCCCCCCC4)ncnc32)c(C)c1` the figure was 53.2% [at 10 µM]; with `Oc1[nH]c2ccccc2c1N=Nc1nc(Nc2ccccc2)nc(N2CCOCC2)n1`, 12.6% [at 10 µM].
In the case of `CCN(CC)Cc1cn2c(n1)CN(C(=O)c1cnc(C)cn1)CC2`, the max activity was -25.1% [at 10 µM].
`CCc1nc(OCC(=O)Nc2cccc(C)c2C)c2ccccc2n1`: the max activity is 34.5%.
The value for `COc1ccccc1CNC(=O)CCC1N=C2c3ccccc3N=C(SCc3cc(=O)n4ccccc4n3)N2C1=O` (configuration not stated) was -7.46% [at 0.16 µM]; that for `CN1CCCN(C(=O)c2cc3c(c4ccccc4n3CC3CC3)n2S(C)(=O)=O)CC1` was 11.9% [at 5 µM].
For `CC(C)c1cc(C2CCCN2C(=O)c2cc(C(F)(F)F)nn2C)on1` (configuration not stated), the max activity is 9.25% [at 0.35 µM].
As for `COc1ccc(NC(=O)CN2CCC3(CC2)N=C(c2ccc(F)cc2)C(=O)N3)cc1`, the max activity was -27.9% [at 1.35 µM].
For the compound `O=C(NCCc1csc(-c2ccccc2)n1)[C@H]1CCCN1C(=O)c1ccc(F)cc1`, the max activity is -10.4% [at 0.16 µM].
Turning to `O=C(NCCc1csc(-c2ccccc2)n1)[C@H]1CCCN1C(=O)c1ccc(Br)cc1`, the max activity is -11% [at 0.16 µM].
Consider `Cc1nc(CCNC(=O)[C@H]2CCCN2C(=O)c2cccc(Br)c2)cs1`, for which the max activity was 23.4% [at 0.16 µM].
Regarding `Cc1nc(CCNC(=O)[C@H]2CCCN2C(=O)c2ccc(F)cc2)cs1`, the max activity was -9.63% [at 0.16 µM].
